Compound activity from PubChem.
Tau fluor cs: counter-screen for tau fibril formation inhibitors. tau K18 P301L Alexa594 fluorescence, heparin fibrillization. Potency, µM (series often up to 57.7 µM), for the others: at the highest dose activity change, negative = decrease. actives 0.93% (n = 280,000); also: nearly all actives have a fitted effect of over 55% in size
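Human K18 P301L tau (15 uM unlabeled plus 0.24 uM Alexa 594-labeled, final) in 100 mM sodium acetate pH 7 was mixed with compound and 20 uM heparin and incubated 6 hr at 37 C.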
Tau fibril ThT: tau fibrillization inhibition (ThT binding); actives 2.1% (n = 270,000); Potency, µM (titrated, usually from 57.4 µM), inactives show top-dose activity, negative = inhibition, hits mostly inhibitors; P10636; recombinant tau K18 P301L, heparin-induced fibrillization, ThT fluorescence; also: nearly all actives have a fitted effect of over 55% in size
Target sequence (P10636 561-689 P618L limits assumed): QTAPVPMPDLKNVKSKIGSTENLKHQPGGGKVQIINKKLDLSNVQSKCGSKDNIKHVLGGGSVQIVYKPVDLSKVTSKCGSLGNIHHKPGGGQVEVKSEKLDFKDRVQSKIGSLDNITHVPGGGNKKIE
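Fibril formation assay: tau K18 P301L at 15 uM with trace Alexa 594 label, heparin inducer 20 uM, pH 7 sodium acetate buffer, 37 C for 6 hr; endpoint ThT signal.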
Tau fibril FP: inhibitors of human tau fibril formation; Potency, µM (top dose mostly 57.7 µM), inactives show at the highest dose activity, negative = inhibition, usual class: inhibitors; P10636; K18 P301L tau heparin fibrillization, Alexa594 FP, 6 h; actives 0.39% (n = 280,000); also: nearly all actives have a fitted effect of over 55% in size
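Recombinant K18 P301L […], labeled with Alexa 594 at 0.24 uM over 15 uM unlabeled; heparin inducer 20 uM final; 37 C, 6 hr; FP endpoint.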
NPSR antagonist: blocks cAMP signaling of the human neuropeptide S receptor; actives 1% (n = 220,000); Q6W5P4; CHO-NPSR cells, cAMP TR-FRET, antagonist mode; Potency, µM (series often up to 38.3 µM), for the others: at the top dose activity change, negative = inhibition, actives largely listed as inhibitors; also: nearly all actives have a fitted effect of over 50% in size
Target sequence (Q6W5P4 whole entry, looked up): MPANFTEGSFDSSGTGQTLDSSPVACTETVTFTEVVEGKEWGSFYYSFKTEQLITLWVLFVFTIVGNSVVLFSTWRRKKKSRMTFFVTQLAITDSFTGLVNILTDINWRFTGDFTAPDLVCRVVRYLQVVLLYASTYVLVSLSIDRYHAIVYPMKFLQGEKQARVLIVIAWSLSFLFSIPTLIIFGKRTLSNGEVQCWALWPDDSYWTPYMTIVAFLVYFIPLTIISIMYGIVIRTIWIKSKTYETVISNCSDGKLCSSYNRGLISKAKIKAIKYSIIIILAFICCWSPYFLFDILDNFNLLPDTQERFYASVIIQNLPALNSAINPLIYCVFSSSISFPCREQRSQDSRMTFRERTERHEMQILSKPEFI
ALDH1A1 inh: inhibitors of human aldehyde dehydrogenase 1A1. P00352. actives 7.3% (n = 220,000). Purified ALDH1A1, NADH fluorescence, propionaldehyde substrate. Potency, µM (highest dose often 75.3 µM), for inactives: at the highest dose activity, negative = inhibition, most hits filed as inhibitors; active = well fitted inhibition curve with a large enough effect, not every such curve was filed as active; inconclusive = small, poorly fitted or top-dose-only effect, or another doubt; inactive = no such curve, though single readings can be large or run the other way;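 also: plate controls were no enzyme wells and a reference inhibitor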
HPGD inh: blocks human HPGD enzyme activity; Potency, µM, for the others: at the top dose activity change, negative = inhibition, most hits filed as inhibitors; actives 4.3% (n = 150,000); P15428; purified HPGD, NADH fluorescence kinetic, PGE2 substrate; AID 894; active = well fitted inhibition curve with a large enough effect, not every such curve was filed as active; inconclusive = small, poorly fitted or top-dose-only effect, or another doubt; inactive = no such curve, though single readings can be large or run the other way
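NADH formation kinetics: reaction with 30 uM PGE2 and 1 mM NAD+ (final), 20 nM enzyme, Tris-HCl pH 8 with Tween 20, after 15 min compound preincubation at room temperature. Fluorescence change, last versus first of five reads.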
Numbers without * were called inactive; ? = inconclusive; / = no result given; [ ] = remark or other dose. Compounds with a hit are over-represented: about 9.5% of the library has one in this group of screens. Unless noted, calls follow the shape of the dose curve; as a rule, active = well fitted curve in the direction sought with a large enough effect; inconclusive = small, poorly fitted or top-dose-only effect, or another doubt; inactive = no such curve, though single readings can be large; an effect the other way counts as inactive or inconclusive. Unless noted, % is scaled to controls: 0 for no effect and ±100 for the full control effect; potency is read from the fitted curve at half-maximal effect.

SMILES	Tau fluor cs	Tau fibril ThT	Tau fibril FP	NPSR antagonist	ALDH1A1 inh	HPGD inh
CCOc1ccc(C(C)(C)C)cc1S(=O)(=O)N1CCOCC1	-6%	-4%	-5%	-18%[46.1 µM]	3.2µM*	-3%
Cc1csc(N/N=C/c2ccc(O)c([N+](=O)[O-])c2)n1	?	5µM*	-2%	10µM*	?	?
COc1ccc(OC)c(-c2csc(NC(=O)CSc3ccc(Br)cc3)n2)c1	?	-6%	?	-26%	-7%	-18%
CCN(CC)c1ccc(NS(=O)(=O)c2ccc(-c3coc(C)n3)cc2)c(C)c1	?	?	8%	/	/	/
O=C(c1cnc2nc3ccccc3n2c1)c1cc(F)ccc1O	-23%	?	-9%	14%	4.5µM*	/
CC(=O)CCC(=O)N1CCCC(CNC(=O)c2ccc(-c3ccccc3)cc2)C1 (stereo not given)	-5%	-3%	12%	16%	-2%	/
CCOC(=O)Cn1nnnc1C(C(C)C)N(Cc1cc2c(C)cc(C)cc2[nH]c1=O)C1CCCC1 (stereo not given)	5%	5%	5%	?	3.5µM*	-24%
CN1CCCC2(CCN(C(=O)c3cccc(F)c3)CC2)C1	/	/	/	/	-4%	-2%
COc1ccc(C(=O)N2CCCC(c3ccccc3)C2)cc1 (stereo not given)	5%	-10%	9%	7%[46.1 µM]	?	16µM*
CCOC(=O)c1ccc(N=C2NC(=O)CS2)cc1	4%	-13%	10%	-12%[46.1 µM]	?	13µM*
CCOC(=O)c1c(C)[nH]c(C=Nc2ccccc2)c1O	-10%	?	-6%	-16%[46.1 µM]	?	?
Cc1ccc(NC(=O)COC(=O)Cn2cnc3ccccc32)cc1S(=O)(=O)N(C)C	-2%	-2%	-3%	13%	14µM*	-2%
COc1ccc(OC)c(N=c2oc3cc(O)ccc3cc2C(N)=O)c1	?	32µM*	?	?	?	?
CC(=O)N(C)c1ccc(NS(=O)(=O)Cc2ccccc2)cc1	-11%	-6%	2%	-3%[46.1 µM]	-4%	-18%
CC1Cc2ccccc2N1C(=O)c1ccc(N2CCCCC2)c([N+](=O)[O-])c1 (stereo not given)	-14%	?	11%	-34%	22µM*	-19%
CC(NC(=O)CCl)c1ccc(Cl)c(Cl)c1 (stereo not given)	2%	0%	12%	15%[46.1 µM]	10µM*	1%
COc1ccc(N2CC(NC(=O)C3CCCCC3)CC2=O)cc1OC (stereo not given)	-2%	-7%	-5%	/	/	/
Cc1sc2c3ccsc3ccc2[n+]1C	-22%	25µM*	20µM*	28%	4.5µM*	/
Cc1ccc(S(=O)(=O)c2nc(-c3ccccc3)oc2NCc2cccnc2)cc1	-20%	-19%	6%	-18%[46.1 µM]	28µM*	-19%
Cc1ccc(C(=O)/C=C/c2c[nH]c3ccccc23)cc1	14µM*[quencher]	?	-14%	-27%[46.1 µM]	25µM*	?
Cc1ccc(CNC(=O)c2cc(Sc3ccc(F)cc3F)nc3ccccc23)cc1	-4%	8%	-9%	/	/	/
COc1ccccc1CNC(=O)Cn1c(=O)nc(-c2ccccc2)c2ccccc21	-5%	-3%	-5%	/	/	/
C=C(C)CNC(=O)CCc1nnc(C2(c3ccc(Cl)cc3)CCC2)o1	-3%	-2%	-3%	14%	-11%	/
CCOC(=O)C1=C(C)Nc2sc(C(=O)c3ccc(OC)cc3)c(N)c2C1c1ccc(C(=O)OC)cc1 (stereo not given)	5µM*[quencher]	6%	7%	-7%	-1%	-19%
O=C(O)c1ccc(N2C(=O)C3C4c5ccccc5C(Br)(c5ccccc54)C3C2=O)cc1 (stereo not given)	-5%	-10%	-3%	24%	5%	/
SMILES	Tau fluor cs	Tau fibril ThT	Tau fibril FP	NPSR antagonist	ALDH1A1 inh	HPGD inh
CCOC(=O)N1CCc2c(sc3c2c(=O)n(CCc2ccccc2)c(=O)n3Cc2c(F)cccc2Cl)C1	-13%	-12%	-5%	/	/	/
COc1cc(C(=O)NC(=S)Nc2ccc([N+](=O)[O-])cc2C)cc(OC)c1OC	-9%	1%	-2%	-6%	13µM*	-7%
O=S(=O)(NCCNc1ncc(C(F)(F)F)cc1Cl)C(F)(F)F	-11%	-2%	-8%	-18%	13%	/
CCOC(=O)/C=C1\CC(=O)Nc2nonc2N1	-10%	-8%	4%	-15%[46.1 µM]	2%	32µM*
O=C1/C(=C/C=C/c2ccco2)SC(=S)N1c1ccc(O)cc1	11µM*[quencher]	4µM*	?	-22%	/	/
CCCCNC(=O)C(c1ccc(OCC(=O)OC)c(C(=O)OC)c1)N(CCC1=CCCCC1)C(=O)CCCCCN1C(=O)NC(c2ccc(-c3ccccc3)cc2)C(C(=O)OCc2ccccc2)=C1C (stereo not given)	?	?	-8%	/	6%	-6%
Cc1sc(N)nc1-c1cccs1	-10%	-13%	-5%	-3%[46.1 µM]	-10%	-4%
CCN(CC)S(=O)(=O)c1ccc(C(=O)NCCSc2c(-c3ccc(F)cc3)[nH]c3ccccc23)cc1	4.5µM*[quencher]	-6%	-4%	/	/	/
CC(C)C(c1nnnn1Cc1ccc(F)cc1)N1CCN(c2ccc(O)cc2)CC1 (stereo not given)	?	?	3%	34%	4µM*	/
Cc1cc(NC(=O)c2cccc(S(=O)(=O)N3CCCC3)c2)no1	1%	-1%	7%	-3%[46.1 µM]	35µM*	-16%
CCOC(=O)c1cccc(NC(=O)c2cc3c(=O)n(Cc4cccnc4)ccc3nc2C)c1	-2%	0%	-5%	/	/	/
O=C(Nc1ccc(F)cc1F)N1CCCN(c2ccc([N+](=O)[O-])cn2)CC1	-12%	-20%	-2%	22%	?	/
CC(C)(C)CC(C)(C)NCC(=O)Nc1c2c(nc3ccccc13)CCC2	-2%	2%	0%	22%	9.5µM*	/
Nc1nc(Nc2cccc(Cl)c2)nc(NCc2ccco2)c1[N+](=O)[O-]	?	?	28µM*	44%	1%	/
O=C(CN1CCCCC1)N1CCN(C(=O)CN2CCCCC2)CC1	0%	-11%	7%	-6%[46.1 µM]	2%	-4%
COc1ccc(CCN(C)CCCN2CC(c3ccccc3)CC2=O)cc1OC (stereo not given)	-17%	-19%	8%	6%	-7%	/
CCN1CCN(c2csc3ccc(Cl)cc3c2=O)CC1	-28%	?	-3%	/	/	/
CC(C)C[C@@H](CC(=O)N[C@@H](CCC(=O)O)CC(=O)O)NC(=O)[C@@H]1CNCC[C@H]1NC(=O)C[C@H](CCCN)NC(=O)C[C@H](CO)NC(=O)[C@@H]1CNCC[C@H]1N	-1%	0%	7%	/	?	-8%
CC(=O)Nc1ccc(SCC(=O)c2cc(C)n(C)c2C)cc1	-12%	-10%	-1%	-11%[46.1 µM]	-7%	-3%
O=C(N/N=C/c1sc(=O)n(-c2ccccc2)c1Cl)c1ccccc1	8%	-3%	6%	1%	16µM*	-10%
CN(C)c1ccc(CN(CC2CCCO2)C(=O)COc2ccccc2Cl)cc1 (stereo not given)	-14%	-12%	4%	/	/	/
O=C1NNC(=O)C2C3C=CC(C4CC34)C12 (stereo not given)	-8%	-1%	7%	-3%[46.1 µM]	25µM*	-4%
CC(=O)Oc1cc(-c2coc3cc(OC(C)=O)c(OC(C)=O)c(OC(C)=O)c3c2=O)cc(OC(C)=O)c1OC(C)=O	?	3.5µM*	8.9µM*	/	?	7.9µM*
CCOC(=O)N1CCN(C(=O)c2cc3c(s2)-c2ccc(Cl)cc2S(=O)(=O)C3)CC1	-12%	-11%	3%	7%	-3%	/
O=C(Cn1cnc2ccccc21)OCC(=O)N1CCc2ccccc2C1	-6%	-13%	-2%	16%[46.1 µM]	28µM*	-14%
